In ChEMBL document CHEMBL3988442, “University of Dundee, Small-Polar-MMV Screening Library” (2021):
Screen size: about 85,000 compounds; about 440 (0.52%) showed an effect of 50% or more. Only a selection was taken, and strong results are over-represented in it overall.

Experiment: In vitro enzyme assay to detect hydrolysis of chlorophenol red-beta-D-[…] directly proportional to the number of Toxoplasma stably expressing beta-galactosidase
Assay type: functional, organism-based, Toxoplasma gondii
Set-up: scale not given: in the data most compounds retested in dose-response had high values

SMILES	Percent Effect (10 µM)	Percent Effect (50 µM)
CCCOc1ccc(Cl)cc1NC(=O)NCCC(=O)N(C)C	15.25%	–
NCc1cccc(C(F)(F)F)n1	–	30.32%
c1cc(-c2cnccn2)cc(-c2ccn(CCN3CCCCC3)n2)c1	-6.783%	–
Cn1ncc(C(=O)N2CCN(S(C)(=O)=O)CC2)c1Cl	77.51%	–
O=C1CN(CC(=O)Nc2c(Cl)cccc2Cl)CCN1	–	55.2%
CC(=O)c1ccc2c(c1)CCC(=O)N2C	–	4.842%
CC(C)C(NC(=O)Cn1cnnn1)c1cccs1 (configuration not stated)	–	19.15%
COCCNc1cc(C)nn2cnnc12	70.24%	–
C1CCC(COCCc2noc(C3CNC3)n2)C1	–	57.88%
NCc1cccc(OCc2ccccn2)c1	–	-1.325%
NCCC1CCN(C(=O)Nc2cc(F)cc(F)c2)CC1	–	-1.616%
Cc1ccc(CNC(=O)c2cc(NC(=O)C3CC3)n(C)n2)o1	2.088%	–
Nc1ccnn1-c1ccccn1	–	-4.085%
COc1c(C(=O)N2CCNC(=O)C2)cnc2c1c(C)nn2C	0.4571%	–
NS(=O)(=O)CCNC(=O)c1ccc(-c2cccs2)s1	–	1.485%
CCC(CC)NC(=O)CSc1nnc(N)n1C	–	-0.697%
OC[C@H]1CCCN1c1nccc(-c2c[nH]nc2C2CCCCC2)n1	54.25%	–
Cc1cncc(C(=O)N2CCCC2C(C)(C)O)c1 (configuration not stated)	–	98.37%
CCc1cc(N2CCCC(CN)C2)n2nccc2n1 (configuration not stated)	–	8.07%
CCC(NC(=O)CCC(=O)OC)c1ccccc1 (configuration not stated)	–	-2.759%
Cn1nc(C(=O)NC2CCCC2)cc1NC(=O)C1CC1	-6.404%	–

SMILES	Percent Effect (10 µM)	Percent Effect (50 µM)
COCC(=O)NCc1nn(CCN2CCCC2)c(=O)c2ccccc12	94.96%	–
COC(=O)CC(NC(=O)c1cc(C)n[nH]1)C1CC1 (configuration not stated)	–	5.421%
CC1(C)CC(n2cccn2)C(C)(C)O1 (configuration not stated)	–	95.21%
COc1ccc(C)cc1NC(=O)Cn1ccnc1	–	17.12%
CCOCC(=O)N(Cc1ccc(O)c(OC)c1)C1CC1	–	-4.406%
O=C(Nc1ccncc1)N1CCN(CC2CC2)CC1	–	11.51%
N#Cc1c(Cl)nsc1NCc1cccnc1OC1CCCC1	78.06%	–
Cc1ncc(CNC(C)(C)CO)c2cc(C(=O)c3ccc(Br)cc3)oc12	20.02%	–
COC(=O)C1CCN(C(=O)C2CCCO2)CC1 (configuration not stated)	–	-8.272%
COc1ccc2oc(CNC(C)(CO)CO)cc2c1	–	4.082%
COCCOCC(=O)Nc1ccnn1-c1ccc(Cl)cc1	0.922%	–
CNC(=O)N1CCCCCC1c1ccncc1 (configuration not stated)	–	14.5%
COc1ccccc1CC1CCCN(C(=O)c2nccnc2N)C1 (configuration not stated)	-6.18%	–
CNc1nnc(SCc2ncc(C)o2)s1	–	-1.305%
CCc1ccc(-c2cc(C(F)(F)F)nc(N3CCC(N)CC3)n2)cc1	99.66%	–
N#Cc1cccc(NC(=O)NC2CCS(=O)(=O)C2)c1 (configuration not stated)	–	1.062%
CCC(NC(=O)c1cc(N)[nH]n1)c1nc(C)c[nH]1 (configuration not stated)	–	4.795%
NCCc1n[nH]c(=O)n1-c1ccc2c(c1)OCO2	–	-0.07643%
CCN(CC)Cc1nnnn1-c1ccccc1	–	68.75%
COc1c(CNCCS(C)(=O)=O)c(C)nn1C	–	3.832%
Cc1ocnc1CNC(=O)c1ccon1	–	99.22%

SMILES	Percent Effect (10 µM)	Percent Effect (50 µM)
CNCC(=O)Nc1ccc(C)cc1C(=O)N(C)C	–	-7.454%
Cc1nc(N2CCN(C(=O)C3CCCC3)CC2)c2c(n1)c(C)nn2C	-37.24%	–
CC(C)c1cc(NC(=O)c2ccc(NC3CC3)nc2)[nH]n1	3.917%	–
CCN1C[C@H](NC(=O)c2cccn2C(C)C)[C@@H](OC)C1	–	-5.083%
CCN(CC)C(=O)c1nnn(Cc2ccccc2)c1OC	-3.108%	–
CSc1ccccc1C(=O)NCCSc1nnnn1C	–	-10.69%
Cc1csc(S(=O)(=O)NCCCOCC2CCCO2)n1 (configuration not stated)	–	-3.897%
O=C1COc2ccc(S(=O)(=O)N3CCOCC3)c3c2N1CCC3	-24.36%	–
Cc1cc(C(=O)Nc2cnn(C)c2)on1	–	0.4555%
CCNC(=O)C1CCN(C(=O)Cc2cccc(O)c2)C1 (configuration not stated)	–	-5.389%
CC1CCN(c2ncc3c(n2)CN(c2ccc(F)cc2)C3=O)CC1	19.77%	–
CCn1cc(CN(C)S(=O)(=O)c2ccc(C)c(C)c2)cn1	6.128%	–
CC(CCc1ccc(O)cc1)NCCN1CCOCC1 (configuration not stated)	–	-1.81%
Cc1cc(C)n(CCC(=O)NC2C=CS(=O)(=O)C2)n1 (configuration not stated)	–	-3.643%
NC(=O)CCC(=O)c1ccc2c(c1)OCCO2	–	-23.48%
CCN1CC(C(=O)Nc2ccc(Br)cn2)CC1=O (configuration not stated)	–	-17.13%
OCCNCCNCc1ccc(-c2ccccc2)o1	–	1.266%
Cc1n[nH]/c(=N\C(=O)c2csc(NC3CC3)n2)s1	–	37.81%
CCN(CC(C)(C)O)C(=O)c1nccc2ccccc12	–	-2.694%
CCC(=O)N1CCCN(C(=O)C(N)C(C)(C)C)CC1 (configuration not stated)	–	9.824%
CN1CCCC1CCSCC(=O)Nc1ccccn1 (configuration not stated)	–	5.261%

SMILES	Percent Effect (10 µM)	Percent Effect (50 µM)
CC1(C)CNCCC(=O)C1	–	-1.716%
CN(C)C1CCN(S(=O)(=O)c2ncn(C)c2Cl)CC1	–	-2.885%
COc1cc(NC(=O)CCN2CC(O)C2)cc(OC)c1	–	-10.62%
O=C(CN1CCN(CCO)CC1)Nc1ccc(Br)cn1	–	2.183%
CCC(C)Oc1ccc(CNCCNS(C)(=O)=O)cc1Cl (configuration not stated)	19.69%	–
CC(C)(C)OC(=O)NC[C@@H]1CCC[C@H]1N	–	-4.138%
CCN(Cc1nonc1C)C(=O)Cn1nc(C(F)(F)F)cc1C1CC1	53.8%	–
O=C(NCCN1CCCCC1)c1cnccn1	–	1.153%
Cc1ccc(F)cc1S(=O)(=O)N1C[C@H](C2CC2)[C@@H](N)C1	–	98.86%
Cc1nn(C)c(C)c1CN(C)C(=O)c1cc(C(F)(F)F)n(C)n1	12.73%	–
COc1ccc(CC#N)cc1S(C)(=O)=O	–	54.15%
CCN(Cc1ccncc1)c1cc(C2CCNCC2)nc(C)n1	30.82%	–
O=C(CNc1ccc(Br)cc1)NCc1ncc[nH]1	–	5.475%
Cc1ncc(CN2CCOC(c3ccc(-c4ccccc4F)cn3)C2)s1 (configuration not stated)	56.75%	–
CC(=O)N1CCN(c2ncnc3cc4c(cc23)OCCO4)CC1	56.5%	–
O=C(N1CCCC(n2cncn2)C1)C1(c2cccc(F)c2)CC1 (configuration not stated)	-9.535%	–
Cc1nn(C)c2nc(-c3ccccn3)nc(NCCCOC(C)C)c12	-3.21%	–
c1ccc(OCC2CC3(CCN(Cc4ccncc4)CC3)CO2)nc1 (configuration not stated)	-2.51%	–
CN(C)C(=O)CNC(CC(F)(F)F)c1ccc(Cl)cc1 (configuration not stated)	0.885%	–
